Test results taken from PubChem BioAssay AID651791 (National Center for Advancing Translational Sciences (NCATS), 2012).
Records with an inconclusive call do not appear. The source made the active and inactive calls. Calls come from the whole dose curve; as a rule, active = well fitted inhibition curve with a large enough effect; inconclusive = small, poorly fitted or top-dose-only effect; inactive = no such curve, though single readings can be large or run the other way.

Test: InCell qHTS Assay for Inhibitors of the mTORC1 Signaling Pathway in MEF (Tsc2-/-, p53-/-) Cells: Hit Validation;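 note: phospho-S6 Ser235/236 signal normalized to propidium iodide cell count per well; nearly all actives have a fitted effect of over 75% in size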
Settings: phospho-rpS6 immunofluorescence, 24 h; activity change, negative = inhibition: at 38.3 µM (top of the series)
Potency is the fitted concentration of half-maximal effect.

Structure (SMILES) | Potency | activity change, negative = inhibition
CCCCS(=O)(=O)c1oc(-c2cccs2)nc1S(=O)(=O)c1ccc(F)cc1 | 3.29 µM (active) | 
Cc1cc(NCc2ccc(Cl)cc2)n2cnnc2n1 |  | -100%
CCCCOc1cccc(C(=O)N(Cc2cccs2)c2ccc(OC)cc2)c1 |  | -3.36%
CCCOc1cccc(C2c3c(-c4ccccc4O)n[nH]c3C(=O)N2Cc2ccco2)c1 (configuration not stated) |  | -100%
COc1ccc(N2CCN(C(=O)C(C)n3nc(C)c4sc5ccccc5c4c3=O)CC2)cc1 (configuration not stated) |  | -100%
COc1ccc(C(=O)N2CCN(C(=O)COc3ccc(Br)cc3)CC2)cc1OC |  | -100%
O=C(NCc1ccccc1)c1ccc2c(c1)N(Cc1ccccc1F)C(=O)c1ccccc1S2=O (configuration not stated) |  | -100%
CCOC(=O)N1CCN(Cc2nc3cc(NC(=O)c4ccccc4OC)ccc3n2C(C)C)CC1 |  | -100%
CCOC(=O)c1c(NC(=O)c2nc(S(C)(=O)=O)ncc2Cl)sc(C(C)=O)c1C | 3.69 µM (active) | 
COc1ccc(NS(=O)(=O)c2ccc(-n3cccn3)cc2)cc1OC |  | -100%
O=C(Nc1ccccc1)N(Cc1cccc(Cl)c1)c1ccccn1 |  | -100%
Cc1ccc(-c2nnc(Nc3cccc(Cl)c3)c3ccccc23)cc1S(=O)(=O)N1CCN(C)CC1 |  | -100%
COc1ccc(CN2CCN(c3ncnc4sc5c(c34)CCCC5)CC2)cc1F |  | -100%
Cc1c(Cl)ccc2sc(NC(=O)c3ccc(S(=O)(=O)N4CCCc5ccccc54)cc3)nc12 |  | -3.12%
COc1ccccc1NC(=O)CSc1ccc(-c2ccccn2)nn1 |  | -100%
O=C(CC(NCc1cccnc1)C(=O)O)Nc1ccc(O)cc1 (configuration not stated) |  | -100%
CCOc1ccc(N(CC(=O)Nc2ccccc2CC)S(=O)(=O)c2c(C)noc2C)cc1 |  | -100%
COc1ccc2cc(CNc3ccccc3)c(=O)n(CC(=O)Nc3ccc(C)cc3C)c2c1 |  | -13.3%
O=C(Nc1ccc2oc(-c3ccc4ccccc4c3)nc2c1)c1cc(Br)ccc1Cl | 18.5 µM (active) | 

Structure (SMILES) | Potency | activity change, negative = inhibition
COCCCNC(=O)c1ccc(CSc2nc3cccnc3n2Cc2ccc(OC)cc2)cc1 |  | -100%
CCOC(=O)N1CCN(Cc2nc3cc(NC(=O)CC(C)C)ccc3n2C(C)C)CC1 |  | -100%
CC(C)(C)c1ccc(C2NC(=O)c3n[nH]c(-c4cccs4)c32)cc1 (configuration not stated) |  | -100%
Cc1nc2nncn2c(NCc2ccc(F)cc2)c1C |  | -100%
CCC(C(=O)N1CCN(c2cccc(C)c2C)CC1)n1nc(C)c2sc3ccccc3c2c1=O (configuration not stated) |  | -100%
CCCS(=O)(=O)c1ncc(Cl)c(C(=O)N2CCN(c3ccc(OC)cc3)CC2)n1 | 1.85 µM (active) | 
CCOC(=O)C(Cc1c[nH]c2ccccc12)NC(=O)COc1ccc(Cl)cc1 (configuration not stated) |  | -100%
COc1ccc(N(C)C(=O)c2cc(S(=O)(=O)N3CCc4ccccc43)cn2C)c(OC)c1 |  | -100%
COc1ccccc1NC(=O)c1sc(-c2ccc(Cl)cc2)cc1N |  | -100%
CC(C)S(=O)(=O)c1oc(-c2ccc(F)cc2)nc1S(=O)(=O)c1ccc(F)cc1 | 0.927 µM (active) | 
N#C/C(=C\c1ccc(-c2ccc(F)cc2F)o1)c1nc2ccccc2[nH]1 |  | -27.3%
CC1=Nc2cc(C(=O)NC3CCCC3)ccc2Sc2ccc(Cl)cc21 |  | -100%
CCS(=O)(=O)c1ncc(Cl)c(C(=O)N(Cc2ccccc2)Cc2ccco2)n1 | 3.69 µM (active) | 
Cc1ccc(NC(=O)c2c(NC(=O)C(F)(F)F)sc3c2CCCCC3)cc1 |  | -100%
CCOc1ccccc1NC(=O)Cn1nnc(C(=O)NCc2cccs2)c1N |  | -100%
CCC(=O)C1=C(c2ccc(F)cc2)N(C(=O)CC)n2cnnc2S1 |  | -21.8%
COc1cc(NC(=O)CSc2ccc(-c3ccccn3)nn2)cc(OC)c1 |  | -100%
Cc1nc2nncn2c(NCc2ccc(Cl)cc2)c1C |  | -100%
